According to PubChem BioAssay (NCATS):
“And” between values parts separate entries of the source, which are not always exact repeats. Identical values can stand only once. Records with an inconclusive call do not appear. A call without a number means that no potency is given here. The source made the active and inactive calls. Unless noted, calls come from the whole dose curve.

Tests used:
[1] = Cell Viability - BJ (AID 421); conditions: BJ fibroblast viability, qHTS;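 note: potency is the fitted concentration of half-maximal effect; cells exposed to compound for 40 hours at 37 °C before readout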
Summary of the method: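 Cytotoxicity in human BJ foreskin fibroblasts is scored as loss of cellular ATP after a 40-hour exposure, measured by luciferase luminescence. Controls are DMSO and 100 uM tamoxifen.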

[2] = Cell Viability - SH-SY5Y (AID 544; active = well fitted curve in the direction sought with a large enough effect; an effect the other way counts as inactive or inconclusive;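 note: cells exposed to compound for 40 hours; nearly all actives have a fitted effect of over 55% in size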; note: potency is the fitted concentration of half-maximal effect); conditions: SH-SY5Y neuroblastoma cell viability; viability change, negative = cytotoxic: at 92.2 µM (top of the series)
Summary of the method: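 Cytotoxicity measured via ATP-dependent luciferase luminescence (CellTiter-Glo) following 40 h, 37 °C exposure of 1500 SH-SY5Y cells per well. Concentration-response data were fitted with the standard Hill equation to give AC50.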

[3] = Cellular Toxicity (caspase-3) Jurkat (AID 655; active = well fitted curve in the direction sought with a large enough effect; an effect the other way counts as inactive or inconclusive;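 note: cells exposed to compound for 16 h at 37 °C before reading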); conditions: Jurkat caspase-3 activation, luminescence; caspase-3 activation: at 92.2 µM (top of the series), DMSO = 0%, tamoxifen = 100%
Summary of the method: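 5000 Jurkat cells/well; compound 16 hr, 37 °C; Caspase-Glo 3/7 added, 20 min RT; luminescence read. Norm: DMSO = 0%, tamoxifen 100 uM = 100%. AC50, Hill model.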

[4] = Cell Viability - LYMP2-005 (AID 967; active = well fitted curve in the direction sought with a large enough effect; an effect the other way counts as inactive or inconclusive;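 note: cells exposed to compound for 24 h at 37 °C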); conditions: LYMP2-005 lymphoblastoid cell viability; series mostly up to 92.2 µM
Summary of the method: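 Acute cytotoxicity is scored as a concentration-dependent drop in intracellular ATP in human lymphoblastoid LYMP2-005 cells after 24 h compound treatment. ATP is quantified by luciferase luminescence, and AC50 is derived by Hill-equation modelling.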

[5] = molecular target: Bile acid receptor (Homo sapiens) (UniProt Q96RI1); test: qHTS assay for small molecule antagonists of farnesoid X receptor signaling (AID 588526); conditions: HEK293T FXR-UAS-bla, beta-lactamase ratio, antagonist mode; series mostly up to 76.7 µM
Summary of the method: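 Concentration-response titrations were fitted to the Hill equation for half-maximal inhibition and maximal response, with data normalised to 50 uM chenodeoxycholic acid and DMSO control wells. Cells: FXR-UAS-bla HEK293T, dialyzed FBS.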

[6] = molecular target: Glucocorticoid receptor (Homo sapiens) (UniProt P04150); test: qHTS assay for small molecule antagonists of glucocorticoid receptor signaling (AID 588533; active = well fitted inhibition curve with a large enough effect in the signal ratio, with a control signal flat, not every such curve was filed as active; the % refers to the signal ratio;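 note: cells stimulated with 2 nM dexamethasone as agonist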); conditions: HeLa MMTV-bla, GRE beta-lactamase ratio, antagonist mode, 18 h; series mostly up to 76.8 µM
Summary of the method: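 Antagonist-mode qHTS: compound titrations added to GRE-bla HeLa cells, then dexamethasone 2 nM final; 18 h, 37 C. CCF4 FRET fluorescence normalized to dexamethasone and DMSO; IC50 from Hill fit.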

[7] = molecular target: Peroxisome proliferator-activated receptor delta (Homo sapiens) (UniProt Q03181); test: qHTS assay for small molecule agonists of peroxisome proliferator-activated receptor delta signaling (AID 588534); conditions: HEK293T PPARdelta-UAS-bla, beta-lactamase ratio, 18 h; series mostly up to 76.7 µM
Summary of the method: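 Agonist-mode beta-lactamase reporter readout (CCF4 dye, 2 h at RT) after 18 h at 37 °C exposure to a titration; Hill-equation fitting gave EC50 and maximal response.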

[8] = qHTS assay for small molecule antagonists of peroxisome proliferator-activated receptor delta signaling (AID 588535; active = well fitted inhibition curve with a large enough effect in the signal ratio, with a control signal flat, not every such curve was filed as active; the % refers to the signal ratio;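 for max response: cells co-treated with a PPAR-delta agonist as stimulator during compound exposure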); conditions: HEK293T PPARd-UAS-bla, beta-lactamase FRET ratio, 18 h; 460 nm channel
Summary of the method: (§1)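 Inhibition of PPAR-delta response element-driven beta-lactamase expression is measured in HEK293T cells exposed to a compound titration series for 18 hrs at 37 C. Half-maximal inhibition comes from Hill equation fitting.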

[9] = molecular target: Peroxisome proliferator-activated receptor delta (Homo sapiens) (UniProt Q03181); test: as above; conditions: HEK293T PPARd-UAS-bla, beta-lactamase FRET ratio, 18 h; series mostly up to 76.7 µM
Summary of the method: as §1

[10] = qHTS assay for small molecule agonists of the antioxidant response element (ARE) signaling pathway (AID 651741; active = well fitted activation curve with a large enough effect in the signal ratio; the % refers to the signal ratio; note: potency is the fitted concentration of half-maximal effect); conditions: HepG2 ARE-bla reporter, beta-lactamase FRET ratio, 16 h; series mostly up to 96 µM
Summary of the method: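 Reporter: beta-lactamase under ARE, stably in HepG2. Exposure: 16 h, 37 C, compounds delivered in DMSO by pin tool after 5 h cell preincubation. Readout: FRET substrate fluorescence after 2 h at RT.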

[11] = qHTS assay for small molecule activators of the nuclear factor-kappa B (NF-kB) signaling pathway (AID 651749; active = well fitted activation curve with a large enough effect in the signal ratio; the % refers to the signal ratio); conditions: NF-kB-bla ME-180 cells, beta-lactamase FRET ratio, 16 h; stronger effect = higher value
Summary of the method: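 Human ME-180 cervical cells with an NF-kB-bla construct; compounds added via 23 nL pin transfer, DMSO as vehicle; incubation 16 hr. Reporter activity measured by FRET disruption.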

[12] = qHTS assay for small molecule disruptors of the mitochondrial membrane potential - 1 hr assay (AID 651754); conditions: series mostly up to 92.2 µM; note: nearly all actives have a fitted effect of over 35% in size; note: potency is the fitted concentration of half-maximal effect
Summary of the method: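 Mitochondrial potential in living HepG2 cells after 1 hr compound treatment at 37C was read with Mito-MPS dye added for a further 30 min. Red aggregate and green monomer fluorescence were measured; loss of potential leaves dye as cytoplasmic monomers.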

[13] = Cell Viability - NIH 3T3 (AID 541; active = well fitted curve in the direction sought with a large enough effect; an effect the other way counts as inactive or inconclusive;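 note: cells exposed to compound for 40 hours; nearly all actives have a fitted effect of over 25% in size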); conditions: NIH 3T3 cell viability, qHTS; activity change, negative = cytotoxicity: at 92.2 µM (top of the series)
Summary of the method: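 Intracellular ATP (CellTiter-Glo luminescence, 20 min at room temperature) measured after 40 hr compound exposure at 37 °C of 1000 NIH 3T3 mouse fibroblasts/well in complete medium; AC50 derived by Hill-equation modelling of qHTS concentration-response curves.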

[14] = molecular target: Estrogen receptor (Homo sapiens) (UniProt P03372); test: qHTS assay for small molecule antagonists of estrogen receptor alpha signaling (AID 588513; active = well fitted curve in the direction sought with a large enough effect in the signal ratio, with a control signal flat, not every such curve was filed as active; the % refers to the signal ratio); conditions: ER-alpha-UAS-bla HEK293, beta-lactamase ratio, antagonist mode; series mostly up to 76.9 µM
Summary of the method: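 Fluorescence from CCF4 substrate after 2 h at room temperature gave reporter activity; cells had been exposed to compound and 0.5nM 17-beta-estradiol for 18 h at 37 C. Hill-equation fitting yielded IC50 and maximal response.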

[15] = molecular target: Estrogen receptor (Homo sapiens) (UniProt P03372); test: qHTS assay for small molecule agonists of estrogen receptor alpha signaling (AID 588514); conditions: ER-alpha-UAS-bla HEK293, beta-lactamase ratio, 18 h; series mostly up to 76.8 µM; note: nearly all actives have a fitted effect of over 70% in size
Summary of the method: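 EC50 and efficacy came from Hill fits of beta-lactamase reporter signal (CCF4 dye, 2 h at room temperature) scaled between DMSO and 20 nM 17-beta-estradiol. Agonist mode: HEK293 ER-alpha-UAS-bla cells in charcoal/dextran-stripped serum medium, 18 h compound exposure at 37 C.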

[16] = qHTS assay for small molecule activators of the p53 signaling pathway (AID 651743; active = well fitted activation curve with a large enough effect in the signal ratio, not every such curve was filed as active; the % refers to the signal ratio); conditions: HCT-116 p53RE-bla, beta-lactamase FRET ratio, 16 h; activation: stronger effect = higher value
Summary of the method: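 Agonist-mode quantitative HTS in HCT-116 cells carrying a p53-response-element beta-lactamase reporter; 16 h compound treatment at 37 C, then FRET substrate loading for 2 h at room temperature and fluorescence read.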

[17] = molecular target: Glucocorticoid receptor (Homo sapiens) (UniProt P04150); test: qHTS assay for small molecule agonists of glucocorticoid receptor signaling (AID 588532; active = well fitted curve in the direction sought with a large enough effect in the signal ratio, with a control signal flat; the % refers to the signal ratio); conditions: HeLa MMTV-bla, beta-lactamase ratio, agonist, 18 h; stronger effect = higher value; percent of dexamethasone control, DMSO zero
Summary of the method: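 Stimulation of a glucocorticoid response element-driven beta-lactamase gene was measured in HeLa cells. Responses were scaled between DMSO basal and 0.1 uM dexamethasone, then fitted for half-maximal stimulation.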

[18] = molecular target: Retinoic acid receptor RXR-alpha (Homo sapiens) (UniProt P19793); test: qHTS assay for small molecule agonists of retinoid X receptor alpha signaling (AID 588544); conditions: HEK293T RXRa-UAS-bla, beta-lactamase reporter, 18 h; series mostly up to 76.7 µM
[19] = molecular target: Peroxisome proliferator-activated receptor gamma (Homo sapiens) (UniProt P37231); test: qHTS assay for small molecule antagonists of peroxisome proliferator-activated receptor gamma signaling (AID 588537; active = well fitted inhibition curve with a large enough effect in the signal ratio, with a control signal flat, not every such curve was filed as active; the % refers to the signal ratio;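 note: reporter cells co-stimulated with 50 nM rosiglitazone agonist during compound treatment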); conditions: HEK293 PPARg-UAS-bla, beta-lactamase ratio, antagonist mode; series mostly up to 76.8 µM
Summary of the method: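 Compounds are tested as concentration series for inhibition of rosiglitazone-driven (50 nM) reporter expression in GeneBLAzer PPAR-gamma-UAS-bla HEK293 cells. After 16 h at 37 C, CCF4 substrate is added for 2 h at room temperature and blue/green fluorescence is measured.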

[20] = qHTS assay for small molecule disruptors of the mitochondrial membrane potential - 5 hr assay (AID 651755); conditions: JC-1-type ratio dye; series mostly up to 92.2 µM; note: nearly all actives have a fitted effect of over 40% in size
Summary of the method: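 Seed HepG2 overnight, add compound, incubate 5 hr at 37C and 5% CO2, stain 30 min with Mito-MPS, then measure monomer (490/535 nm) and aggregate (540/590 nm) fluorescence.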

Peroxisome proliferator-activated receptor gamma (Homo sapiens), sequence (P37231 whole entry, looked up): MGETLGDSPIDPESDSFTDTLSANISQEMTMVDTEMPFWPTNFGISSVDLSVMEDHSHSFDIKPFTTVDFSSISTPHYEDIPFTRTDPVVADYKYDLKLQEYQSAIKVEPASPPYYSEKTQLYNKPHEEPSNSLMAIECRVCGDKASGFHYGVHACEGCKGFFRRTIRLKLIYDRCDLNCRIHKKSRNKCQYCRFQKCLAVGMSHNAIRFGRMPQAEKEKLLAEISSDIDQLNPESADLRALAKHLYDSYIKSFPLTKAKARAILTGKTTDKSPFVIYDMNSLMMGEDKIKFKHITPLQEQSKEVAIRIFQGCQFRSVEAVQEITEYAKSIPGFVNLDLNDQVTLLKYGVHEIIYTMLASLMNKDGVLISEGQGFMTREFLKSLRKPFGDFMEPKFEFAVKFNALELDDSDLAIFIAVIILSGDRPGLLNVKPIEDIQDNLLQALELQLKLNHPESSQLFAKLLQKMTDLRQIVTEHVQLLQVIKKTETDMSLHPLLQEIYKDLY
Estrogen receptor (Homo sapiens), sequence (P03372 whole entry, looked up): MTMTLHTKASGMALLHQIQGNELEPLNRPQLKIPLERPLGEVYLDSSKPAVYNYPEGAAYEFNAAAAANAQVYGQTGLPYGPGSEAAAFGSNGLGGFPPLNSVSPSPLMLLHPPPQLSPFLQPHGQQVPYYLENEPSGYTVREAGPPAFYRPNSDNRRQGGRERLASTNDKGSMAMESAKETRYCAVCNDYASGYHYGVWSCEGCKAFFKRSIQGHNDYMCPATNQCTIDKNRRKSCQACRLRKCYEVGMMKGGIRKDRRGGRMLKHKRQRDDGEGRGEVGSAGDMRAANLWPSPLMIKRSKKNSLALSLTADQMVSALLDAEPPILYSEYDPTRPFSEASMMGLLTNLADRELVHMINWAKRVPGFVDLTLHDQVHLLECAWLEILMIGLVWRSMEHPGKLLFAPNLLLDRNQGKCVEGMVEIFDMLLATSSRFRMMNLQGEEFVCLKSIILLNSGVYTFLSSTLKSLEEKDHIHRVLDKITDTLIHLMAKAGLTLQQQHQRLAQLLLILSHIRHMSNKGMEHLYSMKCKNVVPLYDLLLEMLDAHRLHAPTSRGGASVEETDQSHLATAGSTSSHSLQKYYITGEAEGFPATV
Retinoic acid receptor RXR-alpha (Homo sapiens), sequence (P19793 whole entry, looked up): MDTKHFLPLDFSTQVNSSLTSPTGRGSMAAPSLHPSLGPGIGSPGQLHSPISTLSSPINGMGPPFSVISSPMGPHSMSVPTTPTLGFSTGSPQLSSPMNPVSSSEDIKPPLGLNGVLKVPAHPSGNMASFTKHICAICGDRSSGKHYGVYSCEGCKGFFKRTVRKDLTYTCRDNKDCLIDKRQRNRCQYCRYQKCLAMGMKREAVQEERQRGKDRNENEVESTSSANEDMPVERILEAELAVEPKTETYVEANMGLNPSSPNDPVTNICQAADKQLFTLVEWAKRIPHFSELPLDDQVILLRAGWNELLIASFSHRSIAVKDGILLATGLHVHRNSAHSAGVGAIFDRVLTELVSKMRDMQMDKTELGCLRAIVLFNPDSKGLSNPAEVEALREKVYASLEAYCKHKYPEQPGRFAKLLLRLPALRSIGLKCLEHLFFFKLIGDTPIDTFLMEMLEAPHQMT
Bile acid receptor (Homo sapiens), sequence (Q96RI1 whole entry, looked up): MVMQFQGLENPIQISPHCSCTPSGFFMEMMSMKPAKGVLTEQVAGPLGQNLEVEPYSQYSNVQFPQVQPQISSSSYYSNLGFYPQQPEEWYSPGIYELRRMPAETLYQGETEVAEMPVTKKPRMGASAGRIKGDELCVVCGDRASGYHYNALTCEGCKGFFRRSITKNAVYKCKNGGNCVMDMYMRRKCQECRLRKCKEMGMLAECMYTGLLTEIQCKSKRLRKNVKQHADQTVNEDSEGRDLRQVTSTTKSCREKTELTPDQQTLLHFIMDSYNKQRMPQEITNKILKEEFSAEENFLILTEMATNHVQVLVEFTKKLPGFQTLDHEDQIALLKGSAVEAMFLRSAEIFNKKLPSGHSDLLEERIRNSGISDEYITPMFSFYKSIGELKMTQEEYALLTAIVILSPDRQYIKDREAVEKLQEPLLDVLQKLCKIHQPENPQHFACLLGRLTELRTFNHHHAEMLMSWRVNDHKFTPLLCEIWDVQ
Glucocorticoid receptor (Homo sapiens), sequence (P04150 whole entry, looked up): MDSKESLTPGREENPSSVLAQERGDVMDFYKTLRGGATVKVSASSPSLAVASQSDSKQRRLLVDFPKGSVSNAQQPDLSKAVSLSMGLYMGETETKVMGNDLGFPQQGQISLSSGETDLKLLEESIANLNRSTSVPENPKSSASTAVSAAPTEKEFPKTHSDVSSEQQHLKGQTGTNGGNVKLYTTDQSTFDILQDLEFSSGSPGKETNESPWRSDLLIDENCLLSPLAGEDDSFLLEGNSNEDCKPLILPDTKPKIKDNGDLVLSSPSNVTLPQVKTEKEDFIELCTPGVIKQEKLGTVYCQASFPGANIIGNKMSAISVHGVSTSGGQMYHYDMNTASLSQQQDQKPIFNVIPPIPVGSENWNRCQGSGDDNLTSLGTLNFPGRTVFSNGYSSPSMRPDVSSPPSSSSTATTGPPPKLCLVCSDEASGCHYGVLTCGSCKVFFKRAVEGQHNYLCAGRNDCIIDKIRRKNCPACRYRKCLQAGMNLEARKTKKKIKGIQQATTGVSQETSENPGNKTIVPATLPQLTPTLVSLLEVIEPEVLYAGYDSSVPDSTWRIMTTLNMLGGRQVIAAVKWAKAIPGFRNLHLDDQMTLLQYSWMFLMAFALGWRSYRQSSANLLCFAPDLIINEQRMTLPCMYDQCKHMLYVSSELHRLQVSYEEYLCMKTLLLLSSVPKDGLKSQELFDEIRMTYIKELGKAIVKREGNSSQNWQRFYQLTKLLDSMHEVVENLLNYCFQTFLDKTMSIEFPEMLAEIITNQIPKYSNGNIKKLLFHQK
Peroxisome proliferator-activated receptor delta (Homo sapiens), sequence (Q03181 whole entry, looked up): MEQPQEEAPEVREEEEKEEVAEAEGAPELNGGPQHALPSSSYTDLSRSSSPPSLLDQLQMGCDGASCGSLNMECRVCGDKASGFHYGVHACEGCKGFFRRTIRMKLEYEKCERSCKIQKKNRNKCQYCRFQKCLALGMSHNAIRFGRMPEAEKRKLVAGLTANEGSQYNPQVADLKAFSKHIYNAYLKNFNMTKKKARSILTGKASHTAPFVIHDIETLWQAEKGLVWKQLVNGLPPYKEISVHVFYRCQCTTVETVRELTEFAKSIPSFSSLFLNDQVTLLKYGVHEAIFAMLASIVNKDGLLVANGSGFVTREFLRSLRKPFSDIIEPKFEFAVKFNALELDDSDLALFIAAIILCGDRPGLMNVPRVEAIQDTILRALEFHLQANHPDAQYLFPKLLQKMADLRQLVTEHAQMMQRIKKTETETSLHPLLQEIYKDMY

SMILES: CCOC(=O)CBr
- Potency [1]: > 92 µM (inactive)
- Potency [2]: inactive
- caspase-3 activation [3]: 1.06% (inactive)
- Potency [4]: inactive
- outcome [5]: inactive
- outcome [6]: inactive
- outcome [7]: inactive
- max response [8]: -11.7%
- outcome [9]: inactive
- Potency [10]: inactive
- activation [11]: -0.133% (inactive)
- Potency [12]: inactive

SMILES: c1ccc(N=NNc2ccccc2)cc1
- Potency [1]: > 92 µM (inactive)
- Potency [13]: inactive
- Potency [4]: inactive
- Potency [14]: inactive
- Potency [15]: inactive
- outcome [7]: inactive
- max response [8]: -9.27% and 22.4%
- Potency [10]: 26.6 µM (active) and 9.69 µM (active)
- activation [16]: -4.25% (inactive) and -0.499% (inactive)

SMILES: O=C(O)C(Br)CBr (configuration not stated)
- Potency [1]: > 92 µM (inactive)
- caspase-3 activation [3]: 1.63% (inactive)
- Potency [4]: inactive
- Potency [14]: inactive
- Potency [15]: inactive
- activation [17]: -2.23% (inactive)
- outcome [7]: inactive
- max response [8]: 31.3%
- outcome [9]: inactive
- outcome [18]: inactive
- Potency [10]: 42.2 µM (active)
- activation [16]: 3.2% (inactive)
- activation [11]: 1.48% (inactive)
- Potency [12]: inactive

SMILES: C1CC2OC2CC1C1CO1 (configuration not stated)
- Potency [1]: > 92 µM (inactive)
- Potency [13]: inactive
- Potency [2]: inactive
- caspase-3 activation [3]: -1.28% (inactive)
- Potency [15]: inactive
- outcome [5]: inactive
- max response [8]: 13.2%
- outcome [9]: inactive
- Potency [19]: inactive
- outcome [18]: inactive
- Potency [10]: inactive
- activation [16]: -4.75% (inactive) and -3.06% (inactive)
- activation [11]: -0.692% (inactive) and -2.3% (inactive)
- Potency [12]: inactive

SMILES: C(CCOCC1CO1)COCC1CO1 (configuration not stated)
- Potency [1]: > 92 µM (inactive)
- Potency [13]: inactive
- Potency [2]: 31.6 µM (active)
- caspase-3 activation [3]: 15.1% (inactive)
- Potency [4]: inactive
- Potency [14]: inactive
- Potency [15]: inactive
- outcome [5]: inactive
- activation [17]: -0.372% (inactive)
- outcome [6]: inactive
- outcome [7]: inactive
- max response [8]: -10%
- outcome [9]: inactive
- outcome [18]: inactive
- Potency [10]: 66.8 µM (active)
- activation [11]: 0.765% (inactive)
- Potency [12]: inactive
- Potency [20]: inactive

SMILES: CCOP(=S)(OCC)Oc1nc(Cl)c(Cl)cc1Cl
- Potency [1]: > 92 µM (inactive)
- Potency [2]: inactive
- caspase-3 activation [3]: -1.27% (inactive)
- Potency [4]: inactive
- Potency [14]: inactive
- Potency [15]: inactive
- outcome [5]: inactive
- activation [17]: 0.796% (inactive) [middle of 4 runs]
- outcome [6]: inactive
- outcome [7]: inactive
- max response [8]: 21.6%
- Potency [19]: inactive
- outcome [18]: inactive
- Potency [10]: 37.6 µM (active) [middle of 4 runs]
- activation [16]: 2.38% (inactive) [middle of 4 runs]
- activation [11]: -1.28% (inactive) [middle of 4 runs]
- Potency [20]: inactive

SMILES: Cc1cc(-c2cc(C)c(N)c(C)c2)cc(C)c1N
- Potency [1]: > 92 µM (inactive)
- Potency [13]: inactive
- Potency [2]: inactive
- caspase-3 activation [3]: 1.01% (inactive)
- Potency [4]: inactive
- Potency [14]: inactive
- Potency [15]: inactive
- activation [17]: -0.885% (inactive)
- outcome [7]: inactive
- max response [8]: 7.84%
- outcome [9]: inactive
- activation [16]: -3.17% (inactive)
- activation [11]: 0.737% (inactive)
- Potency [12]: inactive
- Potency [20]: inactive

SMILES: Oc1c(Cl)c(Cl)cc(Cl)c1Cl
- Potency [1]: > 92 µM (inactive)
- caspase-3 activation [3]: 83.2% (active)
- Potency [4]: inactive
- max response [8]: -31%
- outcome [9]: inactive
- outcome [18]: inactive
- Potency [10]: 66.8 µM (active)
- Potency [12]: 42.2 µM (active)
